Assay results as given in PubChem BioAssay (NCI).
This is part of a sample that, as a whole, favours compounds with a hit. Of some 79,000 tested, about 15% had one in any assay. Values without a mark were called inactive. Calls of active or inactive are those of the source. No stated cut-off is given here; in the data, active means growth inhibition above about 70%; inactive means the rest.

What was measured:
[1] = NCI Yeast Anticancer Drug Screen. Data for the rad50 strain (AID 155);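 further: 0% = growth of vehicle-only cultures of the same strain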; conditions: S. cerevisiae rad50 strain growth inhibition; at 50.0 µM; hits give high values
In short: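 Compounds were tested on a yeast strain with an engineered DNA damage repair alteration; the reported value is growth inhibition normalised to vehicle treatment.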

[2] = NCI Yeast Anticancer Drug Screen. Data for the mec2-1 strain (AID 157); conditions: S. cerevisiae mec2-1 strain, at 50.0 µM, hits give high values
In short: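 Growth inhibition is read against vehicle-treated controls after compound exposure of the mec2-1 yeast strain, which is defective in DNA damage repair or cell cycle control.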

[3] = NCI Yeast Anticancer Drug Screen. Data for the sgs1 mgt1 strain (AID 161);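 further: 0% = growth of cultures given vehicle only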; conditions: S. cerevisiae sgs1 mgt1 strain, at 50.0 µM, hits give high values
In short: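 Yeast cells carrying a defined DNA-repair defect were exposed to test compounds. Growth inhibition was measured relative to vehicle-treated controls.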

[4] = NCI Yeast Anticancer Drug Screen. Data for the cln2 rad14 strain (AID 165);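 further: 0% = growth equal to vehicle treated cultures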; conditions: S. cerevisiae cln2 rad14 strain, at 50.0 µM, hits give high values
In short: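 Growth inhibition, relative to vehicle-treated controls, is the read-out. The test organism is a yeast strain with defined genetic alterations, cln2 rad14.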

[5] = NCI Yeast Anticancer Drug Screen. Data for the bub3 strain (AID 167); conditions: S. cerevisiae bub3 mutant strain, at 50.0 µM, hits give high values
In short: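 Growth of a checkpoint-deficient yeast mutant is measured after compound exposure. Values represent inhibition relative to vehicle.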

[6] = NCI Yeast Anticancer Drug Screen. Data for the mlh1 rad18 strain (AID 175); conditions: S. cerevisiae mlh1 rad18 strain growth inhibition; at 50.0 µM; hits give high values
In short: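 Cells of a genetically altered yeast strain, deficient in DNA damage repair, were treated with compound. Their growth was then compared with that of vehicle-treated cultures to give inhibition.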

Compound | growth inhibition [1] | growth inhibition [2] | growth inhibition [3] | growth inhibition [4] | growth inhibition [5] | growth inhibition [6]
CCC(O)C(C)C(O)CC (stereo unspecified) | 7.9% | 14.7% | 2.6% | 13.3% | 13.2% | 17.5%
Cc1ccccc1-n1c(C)nc(-c2ccccc2)cc1=O | -23.4% | -47.2% | -4.9% | 15.5% | -9.4% | 2.8%
CC(C)=CCNC(N)=O | 4.95% | -3.8% | -10.5% | 11% | 7.4% | 2.15%
CCOCCn1c(=O)cc(C)c2ccccc21 | -20.3% | 1.6% | -16.8% | -41.3% | 14.2% | -13.7%
O=C(Nc1ccccn1)OCCCl | -1.6% | 0.6% | 4.35% | 10.1% | -28.2% | 7.1%
Cc1ccc(/C=C/C(=O)C(C)(C)CN2CCCCC2)cc1 | 35.6% | -9.05% | 25.1% | 14.3% | 10% | 17.9%
Cc1ccccc1NC(=O)/C=C\C(=O)O | 8.9% | -10.3% | -0.7% | 10.1% | -14.4% | 10.2%
CCCOC(=O)COc1ccccc1 | 10.1% | 5.7% | -4.3% | -45% | -11.4% | 2.4%
C=C1C(=O)OC2C1C(OC(=O)/C(=C/CO)CO)CC1(CO1)C1CC=C(C)C21 (stereo unspecified) | 32.2% | 8.05% | 19.8% | -2.15% | -1.95% | 9.6%
Cc1cc(C)c(C(=O)CC(C)C)c(C)c1 | -8.15% | -3% | 4.2% | 24.6% | -3.45% | -4.2%
COc1ccc(C(=O)Nc2ccccc2)cc1 | 7.45% | 8.7% | -0.3% | 6.25% | -1.2% | -4.65%
CCCC1(O)c2ccccc2-c2ccccc21 | 12.1% | 17.9% | -5.6% | 14.9% | 26.4% | 17%
CCC(=O)Oc1ccccc1OC(=O)CC | 35.9% | 18.3% | 21% | 11.6% | 1.9% | 45.2%
COC(=O)c1cccc(C(=O)CC(=O)c2ccccc2)c1 | 18.6% | 12.7% | 8.1% | 12.3% | 11.2% | 11.6%
CCOC(=O)NCS(=O)(=O)N1CCOCC1 | 25.6% | 9.25% | 8% | 19.6% | 3.45% | 9.7%
Cc1ccc(P(=O)(O)O)c([N+](=O)[O-])c1 | 5.4% | 1.7% | -3.65% | -7.2% | -4.35% | 12.9%
COc1ccc(NCc2cnc3nc(N)nc(N)c3c2C)cc1 | 7% | 6.6% | 16.6% | 16.5% | 1.85% | -49%
CC(=O)[C@H]1[C@H](C)C[C@H]2[C@@H]3CCC4=CC(=O)CC[C@]4(C)[C@@]3(F)C(=O)C[C@@]21C | -5.45% | 1.2% | -3.3% | -28.4% | 6% | 4%
O=P(O)(OCCOc1ccccc1)OCCOc1ccccc1 | 6.25% | 10.5% | 8.25% | -24.6% | -11.6% | -12.8%
CCNc1ncc2nc(CC(=O)OC)c(=O)n(CC)c2n1 | -10.3% | 1.6% | 4.75% | -75.6% | 10.5% | -4.4%
N#C/C(=C\c1ccccn1)c1ccc(Cl)cc1 | 3.15% | 1.1% | 11.5% | -17.4% | 17.3% | 53.7%

Compound | growth inhibition [1] | growth inhibition [2] | growth inhibition [3] | growth inhibition [4] | growth inhibition [5] | growth inhibition [6]
Cc1nc(N)c(N2CCN(CN)CC2)c(=O)[nH]1 | -35.2% | 7.1% | -5.85% | 21.6% | 25.9% | -38%
CCOCCOC(=O)C1CCCC1=O (stereo unspecified) | -5.25% | -11.3% | -34.9% | -10.1% | -11.2% | -8.45%
OC1OC2COC(c3ccccc3)OC2C(O)C1O (stereo unspecified) | 4% | -14.5% | 8.15% | -3.35% | -3.3% | -20.9%
Nc1nc(-c2ccccc2)c(N=Nc2cc(Cl)ccc2Cl)s1 | 4.5% | 1% | -2.3% | -5.05% | 8.2% | -2.1%
Cc1nc2cccc([N+](=O)[O-])c2c(O)[n+]1C | -13.9% | -10.8% | -12.4% | -17.6% | -9.05% | -17.9%
Cc1cc(S(=O)(=O)Nc2nc(N)nc(N3CCCCC3)n2)c(S)cc1Cl | -0.3% | -11.7% | -13% | -7.15% | -5.2% | 5.35%
CCCCCCCCCSc1nc2ccc(N=Cc3ccccc3O)cc2s1 | -2.85% | -6.8% | -23.5% | -10.1% | 1.3% | -40.6%
CC1=CCCCC1(C)/C(C)=N/Nc1ccc([N+](=O)[O-])cc1[N+](=O)[O-] (stereo unspecified) | 2.05% | 7.3% | 2.8% | 2.75% | -1.4% | -15.3%
CCc1c(O)cc(=O)oc1-c1ccc(OC)c(OC)c1 | 21% | -16.2% | 2.15% | 6.05% | -6.9% | -26.6%
NCCCNCCCCNCCCNCc1c2ccccc2c(CNCCCNCCCCNCCCN)c2ccccc12 | 90.7% (active) | 93.1% (active) | 93.2% (active) | 91.9% (active) | 91.8% (active) | 90.8% (active)
CCn1c(=O)c2nc(SC)sc2n(-c2ccc(C)cc2)c1=O | -21.2% | -0.6% | -5.7% | 9.7% | 2% | 20.9%
NC(=O)CCC(N)=O | 22.6% | 5.75% | 5.25% | -5.4% | 17.1% | 1.45%
CC(=O)O[C@@H]1[C@@H](C)[C@]2(CC(c3ccoc3)OC2O)C2CCC3O[C@]3(C)[C@]2(C)[C@@H]1OC(C)=O (stereo partly specified) | -16% | -20.1% | -42.6% | -12.2% | -39.5% | -28.4%
CC(C#N)Nc1ccc(Oc2ccc(C(C)(C)c3ccc(Oc4ccc(NC(C)C#N)cc4)cc3)cc2)cc1 (stereo unspecified) | 6.25% | -2.6% | -8.3% | 7.1% | -23.6% | -40.1%
COC1=C(C(c2cc(OC)c(OC)c(OC)c2)c2cc3c(cc2OC)OCO3)C(=O)OC1 (stereo unspecified) | -18.6% | -5.9% | -2.9% | 6.25% | 1.1% | 13.4%
CC1(C)CCCCC1=O | -0.15% | -1.8% | 7.1% | 22.1% | 26.1% | -14.3%
Cn1c2ccc(Br)cc2c2cc(Br)cc([N+](=O)[O-])c21 | 6.55% | 5.05% | 14.9% | -4.95% | -2.05% | 15.3%
COc1cccc(NC(=S)/C(=C(/[O-])c2ccc([N+](=O)[O-])cc2)[n+]2cccc3ccccc32)c1 | 26.1% | 19.2% | 22.1% | 33.2% | 28.2% | 10.5%
COc1ccc(N2C(=O)C3c4[nH]c5ccccc5c4C4CCCCCCCCCCC4C3C2=O)cc1 (stereo unspecified) | 9.95% | -19.6% | -3.2% | -65.3% | -26.4% | -4.2%
O=C1c2ccccc2OC(Cl)(c2ccccc2)C1Cl (stereo unspecified) | -15.1% | -2.4% | -7.5% | -21.8% | 22.7% | 2%
